Experimental findings from PubChem BioAssay are described below.

The nature of test [1]: inhibitors of TNFa-induced NFkB p65 translocation, primary screen, imaging, HUVEC, MLSMR starter and 10KST1 sets (AID 438;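 active = inhibition above 20% together with a positive visual image hit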;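 also: compound added about 3h40 before a 20 min TNFalpha stimulation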;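 as to inhibition: signal is the nuclear over cytoplasmic p65 intensity ratio per well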). As to conditions: HUVEC TNFa-induced p65 nuclear translocation; cell count: measured here: nuclei count (cytotoxicity indicator), at 2.08 µM; inhibition: at 2 µM, stronger effect = higher value, 0% TNFa-plus-vehicle, 100% no-TNFa wells.
Test [2] in a line: reduction of polyQ htt aggregates in cells – imaging, exon1htt(103Q)mCFP cells, high-content imaging, primary screen (AID 483;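 active = visual image review flags a hit and inhibition of aggregation exceeds 20%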;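 also: compound exposure lasted 3 days before fixation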;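 as to nuclei count: percent of the per-plate median nuclei count of sample wells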). The following applies: exon1htt(103Q)mCFP cell line, aggregate imaging, at 2 µM; inhibition of aggregation: stronger effect = higher value; nuclei count: measured here: cell count, toxicity.
The nature of test [3]: endothelial E-selectin expression blockers – imaging, HUVEC, immunofluorescence, MLSMR starter and 10KST1 sets, primary screen (AID 487;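 active = visually confirmed hit in the image check and inhibition above 20%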;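 as to inhibition: signal is fraction of cell area covered by stained E-selectin grains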;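 as to nuclei count: 100% = median nuclei count of all wells on the same plate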). As to conditions: HUVEC TNFalpha-induced E-selectin immunofluorescence imaging, at 2 µM; inhibition: stronger effect = higher value; nuclei count: measured here: cell number, toxicity.
The nature of test [4]: Primary imaging screen for DUSP6 inhibitors that restore phospho-Erk in transfected HeLa cells, chemical complementation (AID 609;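 active = compounds giving at least 50% inhibition in the cell-based MKP-3 phosphatase rescue imaging test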;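 as to inhibition: phospho-Erk level distribution per well compared with pooled transfected vehicle control wells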). The following applies: HeLa MKP-3 transfected, phospho-Erk imaging KS statistic, at 10 µM, cells stimulated with TPA for 15 min.
The target in test [5] is Dual specificity protein phosphatase 6 (Homo sapiens) (UniProt Q16828). The test is described as above. As to conditions: HeLa MKP-3 transfected, phospho-Erk imaging KS statistic; at 10 µM; stronger effect = higher value; cells stimulated with TPA for 15 min.
Chain of Dual specificity protein phosphatase 6 (Homo sapiens) (Q16828 whole entry, looked up): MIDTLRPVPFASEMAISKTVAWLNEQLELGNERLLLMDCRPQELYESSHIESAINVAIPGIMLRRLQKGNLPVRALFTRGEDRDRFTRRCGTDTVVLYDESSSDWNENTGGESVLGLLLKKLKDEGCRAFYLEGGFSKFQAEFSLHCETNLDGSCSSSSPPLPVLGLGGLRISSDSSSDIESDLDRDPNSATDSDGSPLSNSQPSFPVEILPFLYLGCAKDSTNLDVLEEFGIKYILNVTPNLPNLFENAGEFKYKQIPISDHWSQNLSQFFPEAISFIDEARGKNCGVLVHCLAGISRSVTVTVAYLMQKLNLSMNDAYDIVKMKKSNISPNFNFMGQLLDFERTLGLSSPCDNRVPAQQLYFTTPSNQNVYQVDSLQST
Test [6] addresses Voltage-gated potassium channel subunit beta-2 (Rattus norvegicus) (UniProt P62483). The test can be described thus: inhibitors of rat Kvbeta2 reductase activity – biochemical, NADPH fluorescence, primary screen (AID 622;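 active = fluorescence slope higher than the sample average by over 3 SD, cut at about -0.22 in these data, passing the limit was not always enough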;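 also: slope of raw intensity against log time taken from 70 to 1610 s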). As to conditions: recombinant KvBeta, 4-cyanobenzaldehyde reduction, at 10 µM, stronger effect = higher value.
The target is the same in test [7]. The test can be described thus: enhancers of rat Kvbeta2 NADPH turnover – biochemical, NADPH fluorescence, primary screen (AID 623;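 active = NADPH fluorescence slope more negative than the mean of all samples by about 3 SD, 99.7% confidence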;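 also: fluorescence intensity change per second fitted from 20 to 320 s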). The following applies: Recombinant KvBeta, NADPH fluorescence decrease slope, 10 min; at 10 µM; stronger effect = lower value.
Test [8] has as its target Alpha-2C adrenergic receptor (Homo sapiens) (UniProt P18825). The test can be described thus: compounds altering alpha2C-coupled GIRK flux – cell-based, HEK293 alpha2C/GIRK1/2, thallium flux, primary screen (AID 624).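 Also: slope of fluorescence ratio to pre-addition baseline per second over 15 to 24 s.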 The following applies: thallium flux BTC fluorescence, at 10 µM, actives lie on both sides.
Test [9] deals with Muscarinic acetylcholine receptor M4 (Homo sapiens) (UniProt P08173). As to the kind of experiment: M4-linked GIRK flux change, two-sided – cell-based, HEK293 M4/GIRK, thallium flux, BTC-AM, M4 allosteric agonist project, primary screen (AID 625;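 active = fluorescence slope after compound addition differing from the mean of all tested samples at 99.7% confidence, mostly higher but some lower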;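 also: thallium influx through GIRK channels coupled to M4 in HEK293 cells with BTC-AM dye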). The following applies: at 10 µM, actives lie on both sides.
Chain of Muscarinic acetylcholine receptor M4 (Homo sapiens) (P08173 whole entry, looked up): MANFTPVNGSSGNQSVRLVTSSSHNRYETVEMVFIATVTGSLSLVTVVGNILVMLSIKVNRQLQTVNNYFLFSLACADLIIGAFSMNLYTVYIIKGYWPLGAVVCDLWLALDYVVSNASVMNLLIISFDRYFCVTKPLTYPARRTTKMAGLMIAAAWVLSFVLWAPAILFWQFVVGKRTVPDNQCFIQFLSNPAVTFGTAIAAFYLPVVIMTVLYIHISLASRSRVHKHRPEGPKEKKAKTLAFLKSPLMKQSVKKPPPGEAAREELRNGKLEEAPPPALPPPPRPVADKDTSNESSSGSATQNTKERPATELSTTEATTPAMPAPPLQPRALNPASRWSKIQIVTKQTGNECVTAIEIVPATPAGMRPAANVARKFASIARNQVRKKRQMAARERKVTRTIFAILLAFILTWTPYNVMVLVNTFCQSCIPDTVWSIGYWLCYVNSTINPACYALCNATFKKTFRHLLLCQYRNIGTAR
The nature of test [10]: inhibitors of larval lipid processing in zebrafish, primary screen, whole organism, PED6 fluorescence, gall bladder and intestine (AID 686;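 active = a full or partial loss of lipid-probe fluorescence in the fish gall bladder, intestine or both, judged by eye; inactive = no fluorescence loss, or compound toxic to the fish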;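 also: larvae 5 to 7 days old with five fish per well; signal comes from phospholipase A2 cleavage of quenched PED6 carried via bile; overnight exposure to compound and PED6 before scoring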). As to conditions: Zebrafish larvae PED6 lipid processing, fluorescence scoring; screened at 20 µM (by protocol).
Test [11] is described as follows: loss of swimming-algae plug formation – whole organism, Chlamydomonas reinhardtii, WT vs cilia-less mutant, absorbance, 96-well, primary screen (AID 463189;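 active = inhibition at or above 50% relative to wild type and mutant plate controls; inactive = inhibition below 50%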;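 also: 0% = wild type cc124 cells in DMSO and 100% = ciliumless bld1 mutant cells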). As to conditions: Chlamydomonas reinhardtii gravitaxis, OD600 absorbance, 2 days; at 10 µM; stronger effect = higher value.
Test [12] is described as follows: blockers of RIG-like receptor reporter activation – cell-based, Sendai virus stimulus, luciferase, 10K MLSCN set, TLR/RLR signaling modifier project, primary screen (AID 602276;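 active = inhibition at or above 50% at 10 µM; inactive = inhibition below 50%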;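 also: firefly luciferase from ISG56 promoter only with Renilla not read in this screen; 0% = Sendai virus plus DMSO and 100% = medium plus DMSO without virus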). The following applies: HEK293 RL24 IRF3 luciferase reporter, at 10 µM, stronger effect = higher value. On the technique in general: A reporter such as luciferase makes a cellular process visible.
Test [13] can be described thus: TLR3 IRF3 reporter activation blockers – cell-based, poly I:C stimulus, luciferase, 10K MLSCN set, primary screen (AID 602277;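 active = inhibition of the reporter signal at or above 50%; inactive = inhibition below 50%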). As to conditions: HEK293-TLR3 RL24 IRF3 luciferase reporter, at 10 µM, stronger effect = higher value.
[14] abbreviates: measured here: cell density z-score.
[15] abbreviates: measured here: nuclear c-Myc green intensity z-score.
Where [16] appears, read: measured here: nuclear pErk red intensity z-score, stronger effect = higher value.

The source made the active and inactive calls.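 The calls were made as follows, unless noted: active = fluorescence slope after compound addition differing from the mean of all screened samples at 99.7% confidence, in either direction; inactive = the rest.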

The term inhibition denotes the change of the read-out against control, counted positive when it falls.

Chain of Alpha-2C adrenergic receptor (Homo sapiens) (P18825 whole entry, looked up): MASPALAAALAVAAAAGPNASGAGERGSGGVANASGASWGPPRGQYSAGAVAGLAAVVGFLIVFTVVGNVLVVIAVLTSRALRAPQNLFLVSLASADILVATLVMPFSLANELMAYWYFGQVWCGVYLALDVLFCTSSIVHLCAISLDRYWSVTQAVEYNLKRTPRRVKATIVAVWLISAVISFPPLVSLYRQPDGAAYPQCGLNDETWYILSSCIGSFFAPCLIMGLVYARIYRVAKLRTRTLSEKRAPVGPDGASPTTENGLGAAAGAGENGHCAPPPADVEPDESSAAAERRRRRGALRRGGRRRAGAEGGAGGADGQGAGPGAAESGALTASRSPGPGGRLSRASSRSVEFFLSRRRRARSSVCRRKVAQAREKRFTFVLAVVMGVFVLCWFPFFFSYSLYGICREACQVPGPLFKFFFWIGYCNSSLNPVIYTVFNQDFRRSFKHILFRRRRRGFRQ
Chain of Voltage-gated potassium channel subunit beta-2 (Rattus norvegicus) (P62483 whole entry, looked up): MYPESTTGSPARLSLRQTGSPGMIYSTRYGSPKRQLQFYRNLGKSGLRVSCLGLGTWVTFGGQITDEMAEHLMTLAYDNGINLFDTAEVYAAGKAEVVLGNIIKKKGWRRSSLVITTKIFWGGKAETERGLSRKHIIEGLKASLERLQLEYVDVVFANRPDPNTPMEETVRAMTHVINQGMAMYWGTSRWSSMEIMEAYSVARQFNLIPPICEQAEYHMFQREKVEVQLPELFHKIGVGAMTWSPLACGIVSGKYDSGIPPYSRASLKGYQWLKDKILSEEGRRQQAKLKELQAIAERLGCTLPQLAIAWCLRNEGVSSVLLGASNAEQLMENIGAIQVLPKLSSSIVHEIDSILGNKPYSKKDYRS

With `Cc1cc(C)c2c(N)c(C(=O)c3ccccc3)oc2n1`, the cell count in test [1] turned out to be 544. For the same molecule, the inhibition in [1] is -4.5% (inactive); in [3], -33.5% (inactive); in test [5] it was -3.95% (inactive); in test [11] it was 14.6% (inactive); in test [12], -2.38% (inactive); in test [13] it was -28.6% (inactive). Moreover, in test [2], the inhibition of aggregation was 6.6% (inactive). Also, the nuclei count came out at 96.6% in test [2] and 134% in test [3]. In addition, the z-score in test [4] (setting [14]) was -0.541; in [4] (setting [15]), 1.87; in test [4] (setting [16]), 0.479. Also, the fluorescence slope is -0.437 (inactive) in [6] and 0.00618 (inactive) in test [9]. The NADPH fluorescence slope in [7] was -2.9e-05 (inactive). In addition, in [8], the slope is 0.00545 (inactive). For the same molecule, in test [10], the molecule was called inactive.
Take `COc1ccc(C2/C(=C(/O)c3cnn(-c4ccccc4)c3C)C(=O)C(=O)N2CCN(C)C)cc1OC` (stereo not given): the cell count in test [1] was found to be 517. The inhibition was -9.1% (inactive) in test [1]; -17.7% (inactive) in test [3]; -6.86% (inactive) in test [5]; -4.78% (inactive) in test [11]; 2.76% (inactive) in [12]; 15.6% (inactive) in test [13]. In test [2], the inhibition of aggregation was 16% (inactive). In addition, the nuclei count in [2] turned out to be 72.6%; in [3] it was 125%. Besides, the z-score is -1.21 in test [4] (setting [14]), 1.21 in [4] (setting [15]) and 1.2 in test [4] (setting [16]). Further, the values for the fluorescence slope in test [6] and in test [9] were -0.428 (inactive) and 0.00527 (inactive), respectively. Moreover, in [7], the NADPH fluorescence slope is -0.000117 (inactive). In test [8], the slope is 0.00586 (inactive). In addition, the molecule was classed as inactive in [10].
For the molecule `Cn1c(=O)c2c(nc(NCc3ccc4c(c3)OCO4)n2Cc2ccccc2F)n(C)c1=O`, in [1], the cell count was found to be 651. In addition, the inhibition was -4.2% (inactive) in [1]; -161% (inactive) in test [3]; 1.9e-07% (inactive) in test [5]; 38.3% (inactive) in test [11]; -2.97% (inactive) in test [12]; 10.4% (inactive) in test [13]. The inhibition of aggregation in [2] was 37.8% (active). The nuclei count was 50.9% in test [2] and 126% in [3]. Also, the z-score in test [4] (setting [14]) is -0.011; in test [4] (setting [15]) it was -1.47; in test [4] (setting [16]), 0.345. Further, the fluorescence slope in test [6] was -0.45 (inactive); in [9] it was 0.00703 (inactive). The NADPH fluorescence slope in [7] was -0.000288 (inactive). Further, the slope in test [8] is 0.00635 (inactive). The outcome in test [10] was inactive.
`CN(C)C(CN1C(=O)C2CC=CCC2C1=O)c1cn(C)c2ccccc12` (stereo not given): in test [1], the cell count is 665. For the same molecule, the inhibition in test [1] was 2.5% (inactive); in [3], -48.8% (inactive); in [5] it was -3.95% (inactive); in test [11], -7.45% (inactive); in test [12], 24.3% (inactive); in test [13] it was 46.8% (inactive). In addition, in test [2], the inhibition of aggregation is 12.2% (inactive). In addition, the nuclei count in test [2] is 99.9%; in test [3], 124%. In addition, the z-score is -1.61 in test [4] (setting [14]), 2.35 in [4] (setting [15]) and 0.886 in test [4] (setting [16]). Further, the fluorescence slope in test [6] was -0.474 (inactive); in [9], 0.00462 (inactive). Further, the NADPH fluorescence slope in test [7] was -2.6e-05 (inactive). Besides, the slope in [8] was 0.00544 (inactive). Also, in test [10], the outcome was inactive.
As to `c1ccc(-c2ccc(C(c3ccccc3)n3ccnc3)cc2)cc1` (stereo not given), the cell count in [1] was determined as 591. In addition, the inhibition in test [1] was 2% (inactive); in test [3], -58.4% (inactive); in [5], 16.8% (inactive); in test [11] it was 13.3% (inactive); in test [12] it was 2.51% (inactive); in test [13] it was 18.2% (inactive). Also, the inhibition of aggregation in test [2] was 10.9% (inactive). Moreover, the nuclei count was 91.4% in test [2] and 106% in test [3]. Besides, the z-score is -1.14 in test [4] (setting [14]), 0.79 in [4] (setting [15]) and -0.101 in test [4] (setting [16]). Besides, the fluorescence slope was -0.555 (inactive) in test [6] and 0.00623 (inactive) in [9]. Moreover, the NADPH fluorescence slope in [7] is -3.5e-05 (inactive). Moreover, in test [8], the slope was 0.00412 (inactive). The molecule was called inactive in test [10].
